Biological target: NADPH oxidase 2 (Homo sapiens) (UniProt P04839)
Test: NOX2-dependent H2O2 signal modulators, primary screen, NOX inhibitor project, cell-based, HEK293-NOX2, PMA-stimulated, Amplex Red fluorescence (AID 1159); further: test concentration not given here
Conditions: 45 min, higher = more signal, called active from +8 up or from −8 down

NADPH oxidase 2 (Homo sapiens), sequence (P04839 whole entry, looked up): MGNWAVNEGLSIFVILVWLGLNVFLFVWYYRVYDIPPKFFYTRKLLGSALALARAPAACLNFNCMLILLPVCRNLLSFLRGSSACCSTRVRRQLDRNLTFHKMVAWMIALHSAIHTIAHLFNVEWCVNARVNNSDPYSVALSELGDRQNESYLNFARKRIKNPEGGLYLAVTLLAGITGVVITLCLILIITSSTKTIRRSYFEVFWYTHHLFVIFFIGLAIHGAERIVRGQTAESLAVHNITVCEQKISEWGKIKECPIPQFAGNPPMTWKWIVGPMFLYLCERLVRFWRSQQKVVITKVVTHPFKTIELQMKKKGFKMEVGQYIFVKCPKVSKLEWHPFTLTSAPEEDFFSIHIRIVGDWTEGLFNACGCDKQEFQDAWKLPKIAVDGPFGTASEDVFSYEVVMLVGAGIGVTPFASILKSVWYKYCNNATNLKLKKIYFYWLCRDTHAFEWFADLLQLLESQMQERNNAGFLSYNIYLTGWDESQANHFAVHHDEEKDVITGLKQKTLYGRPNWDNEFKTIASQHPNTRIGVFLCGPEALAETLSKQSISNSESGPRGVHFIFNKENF

z-score, inactive:
CC1CC/C=C\[C@H]2OC34C=CCN(Cc5ccccc5)C(=O)[C@H]3N(CCCCCO)C(=O)[C@@H]4C2C(=O)O1 (stereo partly specified) 0.852
COCCOC(=O)N1C(=O)[C@@]2(c3cc(C#CCNC(N)=O)ccc31)[C@H](C(=O)N1CCc3cc(OC)c(OC)cc3C1)[C@H]1C(=O)O[C@H](c3ccccc3)[C@H](c3ccccc3)N1[C@@H]2c1ccc(OCCO)cc1 0.825
O=C1OCCC/C=C\[C@H]2OC34C=CCN(Cn5nnc6ccccc65)C(=O)[C@H]3N(CCCCCO)C(=O)[C@@H]4C12 (stereo partly specified) 0.871
O=C(O)[C@@]1(Cc2ccccc2)N=C(c2ccc(OCCCO)cc2)O[C@H]1c1ccccc1 0.18
Cc1ccc(S[C@]2(C(=O)NC3CC3)CC(=O)N(C3CCCCC3)[C@@H]2c2ccc(CO)cc2I)cc1 0.655
O=C/C=C/c1ccc2c(c1)OCO2 -0.41
CC(C)(C)OC(=O)CC[C@@]1(C(=O)O)N=C(c2ccc(OCCCO)cc2)O[C@@H]1c1ccccc1N=[N+]=[N-] -0.0442
COCCOC(=O)N1C(=O)[C@@]2(c3cc(C#CCC(C(=O)OC)C(=O)OC)ccc31)[C@H](C(=O)N1CCN(c3ncccn3)CC1)[C@H]1C(=O)O[C@H](c3ccccc3)[C@H](c3ccccc3)N1[C@@H]2c1ccc(OCCO)cc1 1.41
COCCOC(=O)N1C(=O)[C@@]2(c3cc(C#CCC(C(=O)OC)C(=O)OC)ccc31)[C@H](c1ccc(O)cc1)N1[C@H](c3ccccc3)[C@H](c3ccccc3)OC(=O)[C@H]1[C@@H]2C(N)=O 1.4
C=CCOC(=O)[C@@H]1[C@H]2C(=O)O[C@H](c3ccccc3)[C@H](c3ccccc3)N2[C@H](c2ccc(OCCOC(=O)[C@@H]3C[C@@H]4C(=O)NCC(=O)N4[C@@H]3c3cccc(OCCO)c3)cc2)[C@@]12C(=O)Nc1ccc(I)cc12 1.72
C#CCN(C(/C=C/c1ccccc1)CO)C(C(=O)O)c1ccccc1 (stereo unspecified) -0.269
COC(=O)[C@@]1(Cc2ccc(F)cc2)[C@H]2c3cc(C(=O)N4CCCC4)n(Cc4cccc5ccccc45)c3C[C@H]2CN1C(=O)c1ccccc1 0.836
CC(C)CNC(=O)[C@@H]1c2ccccc2C(=O)N(Cc2cc(C(F)(F)F)cc(C(F)(F)F)c2)[C@H]1c1ccc(CO)cc1 0.753
COc1cc2c(cc1OC)CN(C(=O)[C@@H]1[C@H]3C(=O)O[C@H](c4ccccc4)[C@H](c4ccccc4)N3[C@H](c3ccccc3OCCO)[C@@]13C(=O)Nc1ccc(C#CCNC(N)=O)cc13)CC2 1.24
COC(=O)c1ccc(C(O)C2C=CC3C(=O)N(c4ccccc4)C(=O)C3N2Nc2ccc(C#N)cc2)o1 (stereo unspecified) -0.499
CC(=O)NCCCC[C@@H]1NC(=O)[C@@H]2C[C@H](C(=O)NCCCCCCNC(=O)CS)[C@H](c3ccc(O)cc3)N2C1=O 0.897
O=c1cccc(C=Cc2ccccc2)o1 0.165
COc1ccc([Si](C)(C)[C@@H]2[C@@H](CC(=O)N3CCC[C@H]3CO)O[C@]3(C(=O)N(C)c4c(Br)cc(C)cc43)[C@H]2C)cc1 1.73
CC(C)N1C(=O)[C@@]2(c3ccc([N+](=O)[O-])cc3)CC(=O)N(CC34CC5CC(CC(C5)C3)C4)[C@@H]2c2ccc(CO)cc21 0.306
COC(=O)[C@@]1(Cc2ccccc2)N=C(c2ccc(OCCCO)cc2)O[C@H]1c1ccccc1N=[N+]=[N-] -2.01
N#Cc1ccc(NN2C(C(O)c3ccc([N+](=O)[O-])cc3)C=CC3C(=O)N(c4ccccc4)C(=O)C32)cc1 (stereo unspecified) -1.45
[N-]=[N+]=Nc1ccccc1[C@@H]1OC(c2ccc(OCCCO)cc2)=N[C@]1(CCS(=O)(=O)c1ccccc1)C(=O)N1CCOCC1 -1.54
O=C(O)[C@H]1C[C@H]2C(=O)NCC(=O)N2[C@H]1c1ccc(O)cc1 -1.99
O=c1cccc(CCc2ccccc2)o1 0.378
CCN(CC)c1ccc(N2CC=CC34O[C@@H]5C=CCCOC(=O)C5[C@H]3C(=O)N(CCCCCO)[C@@H]4C2=O)cc1 (stereo partly specified) -0.11
COCCCNC(=O)[C@@]1(c2ccc([N+](=O)[O-])cc2)CC(=O)N(CC23CC4CC(CC(C4)C2)C3)[C@@H]1c1ccc(CO)cc1 -0.237
[N-]=[N+]=NCc1ccccc1C[C@]1(C(=O)NCC(O)CO)N=C(c2ccc(OCCCO)cc2)O[C@H]1c1ccccc1N=[N+]=[N-] (stereo partly specified) -0.689
[N-]=[N+]=NCc1ccccc1[C@@H]1OC(c2ccc(OCCCO)cc2)=N[C@]1(Cc1ccccc1N=[N+]=[N-])C(=O)NCc1ccccc1 -0.654
O=C1OCC=C[C@H]2OC34C=CCN(c5ccc(Cl)cc5)C(=O)[C@H]3N(CCCCCCO)C(=O)[C@@H]4[C@@H]12 (stereo partly specified) 1.42
CC(C)C[C@@H]1NC(=O)[C@H]2C[C@@H](C(=O)NCCCCCNC(=O)CS)[C@@H](c3cccc(OCCO)c3)N2C1=O 2.16
COC(=O)[C@@]1(Cc2ccccc2)[C@H]2c3cc(C(=O)N4CCCC4)n(Cc4ccc(C)o4)c3C[C@H]2CN1C(=O)c1ccccc1 -0.254
O=C1c2ccccc2[C@@]2(Cc3ccccc3N(Cc3ccccc3)C2=O)[C@H](c2ccc(CO)cc2)N1C1CCCCC1 0.162
COc1ccccc1CN1C(=O)c2ccccc2[C@@H](C(=O)NCCN2CCOCC2)[C@@H]1c1ccc(CO)cc1 1.26
COc1cccc(C(=O)O[C@H]2CC[C@]3(C)C4=C(CCC3C2(C)C)[C@]2(C)CC[C@H]([C@H](C)CCCC(C)C)[C@@]2(C)CC4)c1 (stereo partly specified) -0.606
C[C@H]1NC(=O)[C@H](Cc2ccccc2)NC(=O)[C@@]23C(=O)N[C@@H](Cc4ccccc4)C2[C@H](C)[C@@]2(C)O[C@H]2C3/C=C/C/C=C\CNC1=O (stereo partly specified) -0.287
CS(=O)(=O)CCOC(=O)C1=CC(CCCO)=CC(c2cccs2)N(Cc2cc3c(cc2Br)OCO3)C=C1C(=O)OCCS(C)(=O)=O (stereo unspecified) -2.11

Source: PubChem BioAssay
